Where “and” joins values, the source holds several entries; their conditions need not be identical. Equal entries are not always repeated. Structures can show the parent of a compound that is named as a salt. The campaign covered roughly 5,800 compounds. About 620 (11%) showed activity. The full list was thinned out, with actives kept by preference. A number with no mark means an inactive call.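 How the source made its calls: active = score above a cut-off or among the top three wells of a plate; in these data no inactive exceeds 0.85.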

In this assay the test system is primary human hepatic stellate cells (donor 1). Nature of the assay: scaled lipid accumulation score (0 = DMSO-like, 1 = nortriptyline-like); higher = stronger HSC inactivation (lipid re-accumulation), active = hit call of the paper. Particulars: 48 h.
Setting [1] is: library stock concentration: 3.33 mM.
The mark [2] stands for this setting: library stock concentration: 10 mM.
Setting [3] is: library stock concentration: 400 uM.
Where [4] appears, read: library stock concentration: 2 mM.
Setting [5] is: library stock concentration: 1 mM.
[6] abbreviates: library stock concentration: 80 uM.

Regarding `COc1ccnc2[nH]cc(C(=O)C(=O)N3CCN(C(=O)c4ccccc4)C[C@H]3C)c12`, the “scaled lipid accumulation score” value is not above 0 under setting [1] and 0.019 under setting [2]. In the same order, the values of `O=C(O)c1ccc(N2C(=O)C(=Cc3ccc(-c4ccc([N+](=O)[O-])cc4)o3)C=C2c2ccccc2)cc1` are 0.129 and 0.284.

In the case of `Cc1nc(N)ncc1-c1nc(N2CCOCC2)c2sc(C(C)(C)O)cc2n1`, the “scaled lipid accumulation score” value is 0.092 under setting [3], not above -0.005 under setting [4] and not above -0.005 under setting [2].

Turning to `O=C(CCCCc1ccccc1)C(F)(F)C(F)(F)F`, the “scaled lipid accumulation score” value under setting [5] is not above 0. As for `CC1CC(OC(=O)C(O)c2ccccc2)CC(C)(C)C1` (stereo unspecified) [Cyclandelate], the “scaled lipid accumulation score” value by setting is: under setting [1], not above 0; under setting [2], 0.196. As for `CC1CC(OC(=O)C(O)c2ccccc2)CC(C)(C)C1` (stereo unspecified), the “scaled lipid accumulation score” value under setting [2] is 0.065.

As for `COc1cc2c(cc1OC)-c1[nH]nc(Nc3cccc(F)c3)c1C2`, the “scaled lipid accumulation score” value is, setting by setting: under setting [6], not above -0.001; under setting [3], not above -0.001; under setting [5], not above 0; under setting [4], 0.073; under setting [2], 0.232. On to `COc1cc2c(cc1OC)-c1[nH]nc(Nc3cccc(F)c3)c1C2` [PDGF Receptor Tyrosine Kinase Inhibitor IV], for which, under setting [1], the “scaled lipid accumulation score” value was 0.044.

For the molecule `O[C@H]1[C@H](O)[C@@H](O)[C@@H]2O[C@@H]2[C@@H]1O` (racemic) [Conduritol b epoxide], under “library stock concentration: 12.3 mM”, the “scaled lipid accumulation score” value is not above 0. `Cc1cc(O)c(C=O)c2c1C(=O)Oc1c(C)c(O)c3c(c1O2)C(O)OC3=O` (stereo unspecified) [Norstictic acid]: under setting [2], the “scaled lipid accumulation score” value is not above 0. Regarding `CNCCC(Oc1ccc(C(F)(F)F)cc1)c1ccccc1` (stereo unspecified) [Fluoxetine], under setting [2], the “scaled lipid accumulation score” value is 0.637.

Regarding `CNCC[C@H](Oc1ccc(C(F)(F)F)cc1)c1ccccc1` [S-(+)-Fluoxetine hydrochloride], the “scaled lipid accumulation score” value under setting [2] was 0.403.

`CNCCC(Oc1ccc(C(F)(F)F)cc1)c1ccccc1.Cl` (stereo unspecified) [Fluoxetine hydrochloride]: the “scaled lipid accumulation score” value was 1.05 (active). Turning to `CN(CC[C@@H](Oc1ccc(-c2ccccc2)cc1)c1ccc(F)cc1)CC(=O)O` [ALX 5407 hydrochloride], the “scaled lipid accumulation score” value under setting [2] was not above -0.006. Same read-out and setting: the value for `CNCCC(Oc1ccc(C(F)(F)F)cc1)c1ccccc1` (stereo unspecified) [Fluoxetine hydrochloride] was 0.09; that for `CN(CC[C@@H](Oc1ccc(C(F)(F)F)cc1)c1ccccc1)CC(=O)[O-].[Li+]` was 0.149.

`O=C(NCc1ccncc1)C12CC3CC(C1)CC(c1ccc(Cl)cc1)(C3)C2`: for the setting “library stock concentration: 13.1 mM”, the “scaled lipid accumulation score” value was 0.27. As to `C[C@H](N[C@@H](CCc1ccccc1)C(=O)O)C(=O)N1Cc2ccccc2C[C@H]1C(=O)O`, the “scaled lipid accumulation score” value under setting [2] is not above 0. As to `O=C1Nc2ccc(Cl)cc2/C1=C/c1cc(Cl)c(O)c(Cl)c1`, the “scaled lipid accumulation score” value runs as follows: under setting [6], not above -0.001; under setting [3], not above -0.001; under setting [4], not above -0.001; under setting [2], not above -0.001. Consider `CN1CCN(C(=O)c2cc3cc(Cl)ccc3[nH]2)CC1`, for which the “scaled lipid accumulation score” value is 0.053 under setting [1] and 0.452 under setting [2].

Turning to `Cc1[nH]c(C=C2C(=O)Nc3ccc(S(=O)(=O)N(C)c4cccc(Cl)c4)cc32)c(C)c1C(=O)N1CCN(C)CC1`, the “scaled lipid accumulation score” value was 1.39 (active) under setting [1] and 1.27 (active) under setting [2]. For `O=C1Nc2ccc(Cl)cc2/C1=C/c1cc(Cl)c(O)c(Cl)c1` [PKR Inhibitor, Negative Control], the “scaled lipid accumulation score” value under setting [1] was not above 0.

As to `Cc1[nH]c(/C=C2/C(=O)Nc3ccc(S(=O)(=O)N(C)c4cccc(Cl)c4)cc32)c(C)c1C(=O)N1CCN(C)CC1`, the “scaled lipid accumulation score” value under setting [4] was 0.927 (active) and the “scaled lipid accumulation score” value under setting [2] was 1.14 (active).

Consider `Cc1[nH]c(/C=C2\C(=O)Nc3ccc(S(=O)(=O)N(C)c4cccc(Cl)c4)cc32)c(C)c1C(=O)N1CCN(C)CC1` [Met Kinase Inhibitor], for which the “scaled lipid accumulation score” value under setting [1] was 1.38 (active). For the molecule `CN1CCCN(C(=O)c2cccc(-c3ccc(/C=C4/C(=O)Nc5ccc(Cl)cc54)o3)c2)CC1`, the “scaled lipid accumulation score” value by setting is: under setting [1], 0.657; under setting [2], not above -0.001.

`Cc1[nH]c(/C=C2\C(=O)Nc3ccc(S(=O)(=O)N(C)c4cccc(Cl)c4)cc32)c(C)c1C(=O)N1CCN(C)CC1`: the “scaled lipid accumulation score” value was 0.129 under setting [6] and 0.261 under setting [3]. Take `Cc1[nH]c(/C=C2\C(=O)Nc3ccc(S(=O)(=O)Cc4c(Cl)cccc4Cl)cc32)c(C)c1C(=O)N1CCC[C@@H]1CN1CCCC1` [listing 1 of 2 here]: the “scaled lipid accumulation score” value by setting is: under setting [1], 0.429; under setting [2], 0.553 and 0.41 and 0.638. `Cc1[nH]c(/C=C2\C(=O)Nc3ccc(S(=O)(=O)Cc4c(Cl)cccc4Cl)cc32)c(C)c1C(=O)N1CCC[C@@H]1CN1CCCC1` [listing 2 of 2 here]: the “scaled lipid accumulation score” value runs as follows: under setting [6], 1.15 (active); under setting [3], 1.16 (active); under setting [4], 1.16 (active). `COC(=O)C[C@H](NC(=O)[C@H](C)NC(=O)[C@@H](NC(=O)OCc1ccccc1)C(C)C)C(=O)CF`: the “scaled lipid accumulation score” value (library stock concentration: 10.7 mM) was not above -0.012. Turning to `CC(=O)N[C@@H](CCC(N)=O)C(=O)O`, the “scaled lipid accumulation score” value under setting [2] was not above 0. As for `N#CC(c1ccnc(NCCc2cccnc2)n1)c1nc2ccccc2s1` (stereo unspecified) [JNK Inhibitor V], the “scaled lipid accumulation score” value under setting [1] is 0.329. With `N#CC(c1ccnc(NCCc2cccnc2)n1)c1nc2ccccc2s1` (stereo unspecified), the “scaled lipid accumulation score” value under setting [6] is not above 0, the “scaled lipid accumulation score” value under setting [3] was not above 0, the “scaled lipid accumulation score” value under setting [4] is 0.058 and the “scaled lipid accumulation score” value under setting [2] is 0.62.

Take `CC(=O)NCCCCCCNC(C)=O`: under setting [2], the “scaled lipid accumulation score” value is not above 0. `COc1cc2c(cc1O)[C@@H](Cc1ccc(O)cc1)[N+](C)(C)CC2` [Magnocurarine iodide]: the “scaled lipid accumulation score” value under setting [2] is 0.116. Turning to `CCOCC(O)COc1ccc(NC(=O)CC[S+](C)C)cc1` (stereo unspecified) [Suplatast tosylate], the “scaled lipid accumulation score” value under setting [2] is not above -0.001.

With `CCOCC(O)COc1ccc(NC(=O)CC[S+](C)C)cc1` (stereo unspecified) [Suplatast Tosylate], the “scaled lipid accumulation score” value is, setting by setting: under setting [1], not above 0; under setting [2], not above 0. On to `NC1=NCC2c3ccccc3Cc3ccccc3N12` (stereo unspecified) [Epinastine hydrochloride], for which the “scaled lipid accumulation score” value under setting [2] was 0.592. On to `NC1=NCC2c3ccccc3Cc3ccccc3N12` (stereo unspecified) [Epinastine HCl], for which the “scaled lipid accumulation score” value under setting [1] was not above 0 and the “scaled lipid accumulation score” value under setting [2] was 0.038. Consider `CCOC(=O)C(Cc1ccc(O)cc1)NC(C)=O` (stereo unspecified) [Acetyl tyrosine ethyl ester], for which the “scaled lipid accumulation score” value under setting [2] is not above 0. Take `CCCCC/C=C/C/C=C/CCCCCCCC(=O)O` [Linoelaidic Acid]: under setting [5], the “scaled lipid accumulation score” value is 0.006. As to `CC(=O)[C@H]1CC[C@H]2[C@@H]3CC=C4C[C@@H](O)CC[C@]4(C)[C@H]3CC[C@]12C` [Pregnenolone], the “scaled lipid accumulation score” value was 0.084. Besides, the “scaled lipid accumulation score” value under setting [1] was not above 0. Further, the “scaled lipid accumulation score” value (library stock concentration: 6.3 mM) is not above 0. Moreover, under setting [2], the “scaled lipid accumulation score” value was not above 0.

With `C[C@]12CC[C@H](O)CC1=CCC1C2CC[C@]2(C)C(n3cnc4ccccc43)=CCC12` (stereo partly specified) [Galeterone], the “scaled lipid accumulation score” value under setting [2] is 1.27 (active). With `C[C@]12CC[C@H](O)CC1=CC[C@@H]1[C@@H]2CC[C@]2(C)C(n3cnc4ccccc43)=CC[C@@H]12` [Galeterone], the “scaled lipid accumulation score” value under setting [1] is 0.137. For `N[C@@H](Cc1ccc(O)c([N+](=O)[O-])c1)C(=O)O` [Nitrotyrosine], the “scaled lipid accumulation score” value under setting [5] was 0.016. As to `CC(C)NCCCn1c(Sc2cc3c(cc2I)OCO3)nc2c(N)ncnc21` [listing 1 of 2 here], the “scaled lipid accumulation score” value under setting [1] is 0.728. `CC(C)NCCCn1c(Sc2cc3c(cc2I)OCO3)nc2c(N)ncnc21` [listing 2 of 2 here]: under setting [2], the “scaled lipid accumulation score” value is 0.881 (active).

As for `O=C(CCc1ccc(O)c(O)c1)N[C@@H](CC(=O)OCc1ccccc1)C(=O)OCc1ccccc1`, the “scaled lipid accumulation score” value under setting [5] was not above 0. For `COCCOc1ccc2c(c1)ncn2-c1ccc2cccc(N3CCC(N)CC3)c2n1` [listing 1 of 2 here], under setting [2], the “scaled lipid accumulation score” value was 0.937 (active). Regarding `COCCOc1ccc2c(c1)ncn2-c1ccc2cccc(N3CCC(N)CC3)c2n1` [listing 2 of 2 here], the “scaled lipid accumulation score” value reads like this: under setting [6], not above 0; under setting [3], 0.202; under setting [4], 0.523; under setting [1], 0.785; under setting [2], 0.832. Consider `NC1CCN(c2cccc(Cl)n2)CC1`, for which, under setting [2], the “scaled lipid accumulation score” value was 0.62 and 0.499. As to `CC1(COc2ccc3c(c2)ncn3-c2ccc3cccc(N4CCC(N)CC4)c3n2)COC1` [listing 1 of 2 here], the “scaled lipid accumulation score” value under setting [2] was 0.404. For the molecule `CC1(COc2ccc3c(c2)ncn3-c2ccc3cccc(N4CCC(N)CC4)c3n2)COC1` [listing 2 of 2 here], the “scaled lipid accumulation score” value under setting [1] is 0.869 (active). Consider `COc1c2c(nc3ccccc13)OC(C(C)(O)CO)C2` (stereo unspecified) [Dubinidine], for which the “scaled lipid accumulation score” value was not above 0.

Take `O=C(O)CCCC=CCC1C(O)CC(O)C1C=CC(O)COc1cccc(C(F)(F)F)c1` [15(S)-Fluprostenol]: the “scaled lipid accumulation score” value under setting [5] is not above 0.

Consider `CCCCCCCCC=CCCCCCCCCOCCOP(=O)([O-])OCC[N+](C)(C)C` [Oleyloxyethyl Phosphorylcholine], for which the “scaled lipid accumulation score” value under setting [5] was not above 0. Consider `CC/C=C\C/C=C\C/C=C\C/C=C\CCCCCCC(=O)OCC` [.omega.-3 Arachidonic Acid ethyl ester], for which, under setting [5], the “scaled lipid accumulation score” value is not above 0. Regarding `CCCCCCCCCCCCCCCCCCCCCCCCC(=O)OC` [Pentacosanoic Acid methyl ester], the “scaled lipid accumulation score” value under setting [5] is not above 0. As to `CCCc1cc(C(=O)c2ccc(-c3ccccc3)cc2)ccc1OCCCN1CCCc2c(OC(C)(C)C(=O)O)cccc21`, the “scaled lipid accumulation score” value under setting [5] is not above 0. Regarding `CCCCCCCCC=CCCCCCCCCCCCC(N)=O` [13-Docosenamide], under setting [5], the “scaled lipid accumulation score” value was not above 0.

Take `[O-][n+]1cccc(CO)c1`: the “scaled lipid accumulation score” value under setting [2] was not above 0. On to `CCCCC/C=C\C/C=C\C/C=C\C/C=C\CCCC(=O)OC(CO)CO` [2-Arachidonoyl Glycerol], for which, under setting [5], the “scaled lipid accumulation score” value was not above 0. On to `CCCCC/C=C\C/C=C\C/C=C\C/C=C\CCCC(=O)OC(CO)CO` [2-Arachidonoylglycerol], for which, under setting [5], the “scaled lipid accumulation score” value is 0.011. On to `CCCCCCCCCCCCCCCCn1cc[n+](Cc2ccccc2)c1C.[I-]`, for which the “scaled lipid accumulation score” value under setting [1] was 0.92 (active). For `CCCCCCCCCCCCCCCCn1cc[n+](Cc2ccccc2)c1C`, the “scaled lipid accumulation score” value was not above -0.001 under setting [6]; not above -0.001 under setting [3]; not above -0.001 under setting [4]; 0.213 and 0.435 under setting [2]. For `CCCCCCCCCCCCC[N+](C)(C)Cc1ccccc1` [Benzalkonium chloride], the “scaled lipid accumulation score” value under setting [2] is 0.182. With `CCCCCCCCCCCCCCCCn1cc[n+](Cc2ccccc2)c1C` [eEF-2 Kinase Inhibitor, NH125], under setting [1], the “scaled lipid accumulation score” value was 0.247.

Values taken from the supplement of paper PMC9135407.
